From PubChem BioAssay (NCATS)
Records with an inconclusive call do not appear. Active and inactive are the calls of the source. Calls follow the shape of the dose curve; as a rule, active = well fitted inhibition curve with a large enough effect; inconclusive = small, poorly fitted or top-dose-only effect; inactive = flat fitted curve, though single readings scatter.

How the values were obtained:
Test in all cases: qHTS profiling for inhibitors of Plasmodium falciparum proliferation (AID 504749); also: nearly all actives have a fitted effect of over 60% in size
Conditions in all cases: P. falciparum in erythrocytes, SYBR Green DNA, 72 h; series mostly up to 28.7 µM
[1] = tested on: PC26
Procedure, shortened: (§1)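 Three-day growth assay of blood-stage parasites in erythrocytes (0.3% parasitemia, 2.5% hematocrit) at 37 C, 5% CO2, quantified by SYBR Green DNA staining after overnight detergent lysis.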

[2] = tested on: PC49
Procedure, shortened: as §1

[3] = tested on: SC27B
Procedure, shortened: as §1

[4] = tested on: TAB109
Procedure, shortened: as §1

[5] = tested on: TAB113
Procedure, shortened: as §1

[6] = tested on: TAB165
Procedure, shortened: as §1

[7] = tested on: W2
Procedure, shortened: as §1

Measured: Potency

CC1(C)S[C@@H]2[C@H](NC(=O)[C@@H](NC(=O)N3CCNC3=O)c3ccccc3)C(=O)N2[C@H]1C(=O)O
inactive: [1] | [2] | [3] | [4] | [5] | [6] | [7]

CC(C(=O)O)c1ccc(N2Cc3ccccc3C2=O)cc1 (stereo not drawn)
inactive: [1] | [2] | [3] | [4] | [5] | [6] | [7]

Cc1cn([C@H]2C[C@H](O)[C@@H](CO)O2)c(=O)[nH]c1=O
inactive: [1] | [2] | [3] | [4] | [5] | [6] | [7]

CC1=C(/C=C/C(C)=C/C=C/C(C)=C/C=C/C=C(C)/C=C/C=C(C)/C=C/C2=C(C)C(=O)CCC2(C)C)C(C)(C)CCC1=O
inactive: [1] | [2] | [3] | [4] | [5] | [6] | [7]

O=S(=O)(O)c1ccc2c(N=Nc3ccc(S(=O)(=O)O)c4ccccc34)c(O)c(S(=O)(=O)O)cc2c1
inactive: [1] | [2] | [3] | [4] | [5] | [6] | [7]

Cc1c(C)c2c(c(C)c1O)CC[C@@](C)(CCC[C@H](C)CCC[C@H](C)CCCC(C)C)O2
inactive: [1] | [2] | [3] | [4] | [5] | [6] | [7]

Cc1cc(C(=O)NNCc2ccccc2)no1
inactive: [1] | [2] | [3] | [4] | [5] | [6] | [7]

CCOc1ccc2c(c1)C(C)=CC(C)(C)N2
inactive: [1] | [2] | [3] | [4] | [5] | [6] | [7]

CCCC(=O)Nc1ncnc2c1ncn2C1OC2COP(=O)(O)OC2C1OC(=O)CCC (stereo not drawn)
inactive: [1] | [2] | [3] | [4] | [5] | [6] | [7]
